# Experiments:
# Assay in all cases: DAPPL (digital affinity profiling via proximity ligation, sequencing); 10 mM Tris-HCl pH 7.5, 50 mM NaCl, 1 mM DTT, 4% glycerol, room temperature, 30 min; GST-TFs on glutathione beads, 16-mer random dsDNA library, 0.1% formaldehyde crosslink after washing; high values mean tight binding
# FEV = target: T1, FEV (Homo sapiens, UniProt Q99581 1-238); settings: protein: recombinant; tags: N-terminal GST; dsDNA, one strand shown
# T1 sequence: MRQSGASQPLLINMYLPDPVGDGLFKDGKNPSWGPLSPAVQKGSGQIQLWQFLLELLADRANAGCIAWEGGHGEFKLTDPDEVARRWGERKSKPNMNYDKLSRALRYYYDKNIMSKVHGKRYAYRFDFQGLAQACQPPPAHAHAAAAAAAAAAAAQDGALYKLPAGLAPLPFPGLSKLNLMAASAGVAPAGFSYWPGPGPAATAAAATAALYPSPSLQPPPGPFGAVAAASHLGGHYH
# Outline: (§1)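 Pools were built from human transcription factors expressed in yeast as GST fusions, captured on glutathione beads and DNA-barcoded, along with a tag-only sample. Incubation with 200 nmole of a 16-mer random double-stranded DNA library lasted 30 min at room temperature in Tris/NaCl/DTT/glycerol buffer, and was followed by washing, 0.1% formaldehyde crosslinking, proximity ligation, PCR amplification and Illumina NextSeq500 sequencing. Binding signal is the quotient of each hexamer's read frequency for a factor and its frequency for the tag-only sample.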
# ETV5 = ETV5 (Homo sapiens, UniProt P41161 1-510); settings: protein: recombinant; tags: N-terminal GST; dsDNA, one strand shown
# Chain of ETV5 (P41161 whole entry): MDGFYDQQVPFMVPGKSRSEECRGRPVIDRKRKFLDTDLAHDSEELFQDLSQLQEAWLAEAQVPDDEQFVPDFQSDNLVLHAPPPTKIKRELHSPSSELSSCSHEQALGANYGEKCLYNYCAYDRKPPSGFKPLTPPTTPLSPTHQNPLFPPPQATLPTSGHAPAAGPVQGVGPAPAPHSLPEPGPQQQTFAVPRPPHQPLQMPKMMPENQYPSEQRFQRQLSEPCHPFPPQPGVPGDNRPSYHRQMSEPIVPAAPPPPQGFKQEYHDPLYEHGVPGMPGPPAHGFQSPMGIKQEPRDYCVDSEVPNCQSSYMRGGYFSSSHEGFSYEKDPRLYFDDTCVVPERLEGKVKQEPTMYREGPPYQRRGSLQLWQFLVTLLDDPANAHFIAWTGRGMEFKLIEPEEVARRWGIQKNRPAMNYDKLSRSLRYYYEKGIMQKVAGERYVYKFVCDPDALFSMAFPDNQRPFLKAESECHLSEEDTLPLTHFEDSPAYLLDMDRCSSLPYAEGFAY
# Outline: as §1
# HSF1 = HSF1 (Homo sapiens, UniProt Q00613 1-529); settings: protein: recombinant; tags: N-terminal GST; chain copies: 3; dsDNA, one strand shown
# Chain of HSF1 (Q00613 whole entry): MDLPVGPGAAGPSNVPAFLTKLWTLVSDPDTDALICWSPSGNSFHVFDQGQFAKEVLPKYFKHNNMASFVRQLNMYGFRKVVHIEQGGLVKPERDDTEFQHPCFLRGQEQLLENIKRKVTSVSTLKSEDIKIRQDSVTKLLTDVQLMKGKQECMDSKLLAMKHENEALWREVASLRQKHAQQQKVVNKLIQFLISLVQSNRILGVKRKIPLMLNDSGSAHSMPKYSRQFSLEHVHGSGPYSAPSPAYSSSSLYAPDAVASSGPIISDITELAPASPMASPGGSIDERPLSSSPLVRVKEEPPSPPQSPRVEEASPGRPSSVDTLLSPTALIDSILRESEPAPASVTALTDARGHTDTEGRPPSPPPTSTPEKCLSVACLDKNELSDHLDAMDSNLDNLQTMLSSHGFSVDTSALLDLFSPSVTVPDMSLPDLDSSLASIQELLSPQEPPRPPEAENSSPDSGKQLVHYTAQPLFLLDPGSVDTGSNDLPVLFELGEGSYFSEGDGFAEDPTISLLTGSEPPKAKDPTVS
# Outline: as §1
# SPIC = target: T2, SPIC (Homo sapiens, UniProt Q8N5J4 1-248); settings: protein: recombinant; tags: N-terminal GST; dsDNA, one strand shown
# T2 sequence: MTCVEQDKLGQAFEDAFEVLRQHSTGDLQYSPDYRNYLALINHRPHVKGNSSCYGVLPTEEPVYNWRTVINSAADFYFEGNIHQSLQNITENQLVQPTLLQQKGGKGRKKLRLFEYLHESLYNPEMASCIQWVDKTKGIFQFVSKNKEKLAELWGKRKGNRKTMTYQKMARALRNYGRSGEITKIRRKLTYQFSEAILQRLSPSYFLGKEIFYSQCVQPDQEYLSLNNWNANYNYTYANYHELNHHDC
# Outline: as §1
# ELF4 = ELF4 (Homo sapiens, UniProt Q99607 1-663); settings: protein: recombinant; tags: N-terminal GST; dsDNA, one strand shown
# Chain of ELF4 (Q99607 whole entry): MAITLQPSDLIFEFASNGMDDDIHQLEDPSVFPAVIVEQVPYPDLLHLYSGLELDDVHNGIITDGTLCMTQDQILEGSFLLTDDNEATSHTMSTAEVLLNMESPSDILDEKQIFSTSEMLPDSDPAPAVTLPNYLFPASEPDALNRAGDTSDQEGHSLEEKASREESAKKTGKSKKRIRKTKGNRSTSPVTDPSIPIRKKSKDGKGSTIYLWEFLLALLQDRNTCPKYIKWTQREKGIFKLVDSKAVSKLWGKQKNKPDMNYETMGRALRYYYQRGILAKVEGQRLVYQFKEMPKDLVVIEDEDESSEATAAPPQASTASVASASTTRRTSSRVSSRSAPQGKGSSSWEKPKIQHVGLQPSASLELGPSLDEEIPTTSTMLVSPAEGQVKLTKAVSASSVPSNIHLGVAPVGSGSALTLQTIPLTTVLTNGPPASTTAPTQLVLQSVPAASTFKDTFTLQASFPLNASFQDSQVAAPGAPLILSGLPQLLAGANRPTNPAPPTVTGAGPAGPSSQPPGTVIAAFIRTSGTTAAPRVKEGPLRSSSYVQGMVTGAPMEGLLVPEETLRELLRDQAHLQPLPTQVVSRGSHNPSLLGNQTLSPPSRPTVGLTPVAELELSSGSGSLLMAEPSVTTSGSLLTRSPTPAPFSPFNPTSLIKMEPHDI
# Outline: as §1
# ELK4 = target: T3, ELK4 (Homo sapiens, UniProt P28324-2 1-405); settings: protein: recombinant; tags: N-terminal GST; dsDNA, one strand shown
# T3 sequence: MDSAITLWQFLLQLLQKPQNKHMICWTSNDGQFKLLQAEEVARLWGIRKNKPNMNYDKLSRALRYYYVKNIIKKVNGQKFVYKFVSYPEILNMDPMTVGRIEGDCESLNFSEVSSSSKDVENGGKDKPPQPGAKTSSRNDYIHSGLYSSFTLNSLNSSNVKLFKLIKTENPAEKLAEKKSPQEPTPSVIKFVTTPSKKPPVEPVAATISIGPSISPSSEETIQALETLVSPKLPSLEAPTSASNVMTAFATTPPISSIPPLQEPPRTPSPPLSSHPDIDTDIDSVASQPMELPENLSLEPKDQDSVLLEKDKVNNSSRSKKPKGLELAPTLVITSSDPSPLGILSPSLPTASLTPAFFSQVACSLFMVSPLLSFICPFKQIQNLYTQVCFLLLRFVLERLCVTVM
# Outline: as §1
# ETV2 = target: T4, ETV2 (Homo sapiens, UniProt O00321 1-342); settings: protein: recombinant; tags: N-terminal GST; dsDNA, one strand shown
# T4 sequence: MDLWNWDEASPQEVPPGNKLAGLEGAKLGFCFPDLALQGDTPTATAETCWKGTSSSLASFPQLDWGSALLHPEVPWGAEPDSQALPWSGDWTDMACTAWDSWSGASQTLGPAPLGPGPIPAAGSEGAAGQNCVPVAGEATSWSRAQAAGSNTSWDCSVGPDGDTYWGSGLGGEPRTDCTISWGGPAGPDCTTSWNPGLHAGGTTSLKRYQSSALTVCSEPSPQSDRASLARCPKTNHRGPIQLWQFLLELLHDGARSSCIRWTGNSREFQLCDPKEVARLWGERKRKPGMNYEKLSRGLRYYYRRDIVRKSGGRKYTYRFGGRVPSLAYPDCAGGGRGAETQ
# Outline: as §1
# ELF3 = target: T5, ELF3 (Homo sapiens, UniProt P78545 1-371); settings: protein: recombinant; tags: N-terminal GST; dsDNA, one strand shown
# T5 sequence: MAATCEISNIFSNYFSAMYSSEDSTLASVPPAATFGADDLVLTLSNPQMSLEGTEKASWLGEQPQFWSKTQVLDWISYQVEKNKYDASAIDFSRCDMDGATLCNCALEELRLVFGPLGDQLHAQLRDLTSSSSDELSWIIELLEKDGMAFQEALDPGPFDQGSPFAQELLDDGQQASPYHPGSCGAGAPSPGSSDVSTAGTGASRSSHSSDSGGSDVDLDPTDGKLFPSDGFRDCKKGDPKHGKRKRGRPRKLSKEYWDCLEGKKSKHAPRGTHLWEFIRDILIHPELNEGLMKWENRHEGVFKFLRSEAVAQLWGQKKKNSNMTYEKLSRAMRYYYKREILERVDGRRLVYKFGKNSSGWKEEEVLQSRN
# Outline: as §1
# CRX = CRX (Homo sapiens, UniProt O43186 1-299); settings: protein: recombinant; tags: N-terminal GST; dsDNA, one strand shown
# Chain of CRX (O43186 whole entry): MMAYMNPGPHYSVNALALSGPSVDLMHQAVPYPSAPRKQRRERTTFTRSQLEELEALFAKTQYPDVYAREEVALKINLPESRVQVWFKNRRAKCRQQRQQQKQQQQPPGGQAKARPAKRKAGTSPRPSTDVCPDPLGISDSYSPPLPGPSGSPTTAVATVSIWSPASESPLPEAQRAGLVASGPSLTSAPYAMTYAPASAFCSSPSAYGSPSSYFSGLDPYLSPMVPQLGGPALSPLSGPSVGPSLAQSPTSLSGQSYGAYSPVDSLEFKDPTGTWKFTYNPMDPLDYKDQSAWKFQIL
# Outline: as §1
# ETV1 = ETV1 (Homo sapiens, UniProt P50549 1-477); settings: protein: recombinant; tags: N-terminal GST; dsDNA, one strand shown
# Chain of ETV1 (P50549 whole entry): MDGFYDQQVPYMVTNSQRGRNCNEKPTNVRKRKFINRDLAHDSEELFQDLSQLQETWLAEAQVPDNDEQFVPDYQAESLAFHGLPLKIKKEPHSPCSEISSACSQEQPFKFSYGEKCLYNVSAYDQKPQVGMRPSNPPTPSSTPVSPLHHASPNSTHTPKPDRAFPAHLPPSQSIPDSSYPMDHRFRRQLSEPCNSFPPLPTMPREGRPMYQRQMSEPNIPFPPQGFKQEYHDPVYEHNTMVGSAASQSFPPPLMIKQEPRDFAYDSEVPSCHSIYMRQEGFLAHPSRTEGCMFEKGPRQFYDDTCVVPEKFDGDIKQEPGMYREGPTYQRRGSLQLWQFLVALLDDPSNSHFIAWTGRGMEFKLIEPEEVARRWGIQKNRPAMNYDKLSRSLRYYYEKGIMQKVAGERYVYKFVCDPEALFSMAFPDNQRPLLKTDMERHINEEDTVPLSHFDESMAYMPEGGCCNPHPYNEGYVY
# Outline: as §1
# ERF = target: T6, ERF (Homo sapiens, UniProt P50548 1-548); settings: protein: recombinant; tags: N-terminal GST; dsDNA, one strand shown
# T6 sequence: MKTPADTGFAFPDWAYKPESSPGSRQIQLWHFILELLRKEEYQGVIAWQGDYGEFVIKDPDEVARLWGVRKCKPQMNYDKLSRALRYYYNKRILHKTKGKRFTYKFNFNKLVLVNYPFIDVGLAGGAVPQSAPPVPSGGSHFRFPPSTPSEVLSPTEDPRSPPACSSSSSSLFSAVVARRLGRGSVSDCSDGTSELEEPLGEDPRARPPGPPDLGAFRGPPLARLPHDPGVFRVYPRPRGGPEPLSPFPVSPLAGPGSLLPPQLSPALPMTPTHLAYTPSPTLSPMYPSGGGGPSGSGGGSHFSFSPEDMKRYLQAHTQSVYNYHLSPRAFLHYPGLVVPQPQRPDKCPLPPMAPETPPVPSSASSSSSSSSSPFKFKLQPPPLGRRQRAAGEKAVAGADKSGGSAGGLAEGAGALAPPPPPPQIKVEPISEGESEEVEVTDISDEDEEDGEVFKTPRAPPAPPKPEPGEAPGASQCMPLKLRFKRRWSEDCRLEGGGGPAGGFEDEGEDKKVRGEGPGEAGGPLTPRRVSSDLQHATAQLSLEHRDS
# Outline: as §1
# ETV3L = target: T7, ETV3L (Homo sapiens, UniProt Q6ZN32 1-361); settings: protein: recombinant; tags: N-terminal GST; dsDNA, one strand shown
# T7 sequence: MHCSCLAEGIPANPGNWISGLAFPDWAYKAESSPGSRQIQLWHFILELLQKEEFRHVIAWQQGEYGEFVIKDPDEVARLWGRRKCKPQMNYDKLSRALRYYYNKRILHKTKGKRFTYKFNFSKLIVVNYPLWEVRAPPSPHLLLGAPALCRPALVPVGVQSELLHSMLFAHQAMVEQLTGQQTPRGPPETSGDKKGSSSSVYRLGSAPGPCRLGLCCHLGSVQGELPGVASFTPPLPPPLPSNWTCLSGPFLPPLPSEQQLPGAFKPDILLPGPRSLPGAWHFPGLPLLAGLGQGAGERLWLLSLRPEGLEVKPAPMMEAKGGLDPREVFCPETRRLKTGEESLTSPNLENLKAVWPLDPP
# Outline: as §1
# ETS2 = target: T8, ETS2 (Homo sapiens, UniProt P15036 1-469); settings: protein: recombinant; tags: N-terminal GST; dsDNA, one strand shown
# T8 sequence: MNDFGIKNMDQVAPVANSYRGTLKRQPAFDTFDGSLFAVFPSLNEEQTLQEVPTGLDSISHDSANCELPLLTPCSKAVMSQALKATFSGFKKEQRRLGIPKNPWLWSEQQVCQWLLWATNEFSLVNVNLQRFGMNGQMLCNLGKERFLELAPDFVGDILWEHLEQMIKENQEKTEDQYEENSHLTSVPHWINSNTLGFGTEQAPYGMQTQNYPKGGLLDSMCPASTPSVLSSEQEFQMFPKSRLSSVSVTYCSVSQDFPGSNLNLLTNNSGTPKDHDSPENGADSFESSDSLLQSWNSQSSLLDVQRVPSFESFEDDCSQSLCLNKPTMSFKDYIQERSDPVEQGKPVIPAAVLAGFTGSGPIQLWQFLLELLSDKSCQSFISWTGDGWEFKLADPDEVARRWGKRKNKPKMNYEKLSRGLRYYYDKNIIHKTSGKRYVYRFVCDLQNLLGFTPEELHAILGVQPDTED
# Outline: as §1
# SPDEF = target: T9, SPDEF (Homo sapiens, UniProt O95238 1-335); settings: protein: recombinant; tags: N-terminal GST; dsDNA, one strand shown
# T9 sequence: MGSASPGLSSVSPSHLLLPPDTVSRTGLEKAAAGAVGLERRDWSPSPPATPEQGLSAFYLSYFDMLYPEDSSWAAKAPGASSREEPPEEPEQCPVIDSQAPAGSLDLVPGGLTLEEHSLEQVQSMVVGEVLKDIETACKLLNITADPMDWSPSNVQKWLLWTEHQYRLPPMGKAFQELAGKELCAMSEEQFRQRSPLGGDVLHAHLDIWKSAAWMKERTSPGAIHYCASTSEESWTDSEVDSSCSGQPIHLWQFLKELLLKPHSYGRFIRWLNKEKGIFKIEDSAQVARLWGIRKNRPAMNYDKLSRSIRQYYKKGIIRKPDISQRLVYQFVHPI
# Outline: as §1
# ETV7 = target: T10, ETV7 (Homo sapiens, UniProt Q9Y603 1-341); settings: protein: recombinant; tags: N-terminal GST; dsDNA, one strand shown
# T10 sequence: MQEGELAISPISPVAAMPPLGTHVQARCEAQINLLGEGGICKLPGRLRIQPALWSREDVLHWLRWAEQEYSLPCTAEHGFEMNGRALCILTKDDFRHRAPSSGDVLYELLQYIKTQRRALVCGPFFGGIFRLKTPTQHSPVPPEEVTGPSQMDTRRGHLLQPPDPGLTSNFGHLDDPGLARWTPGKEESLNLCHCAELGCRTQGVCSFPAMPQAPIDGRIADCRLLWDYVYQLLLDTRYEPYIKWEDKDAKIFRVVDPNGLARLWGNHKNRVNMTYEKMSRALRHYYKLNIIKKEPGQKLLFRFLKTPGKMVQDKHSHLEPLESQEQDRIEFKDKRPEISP
# Outline: as §1
# ELF5 = target: T11, ELF5 (Homo sapiens, UniProt Q9UKW6-2 1-255); settings: protein: recombinant; tags: N-terminal GST; dsDNA, one strand shown
# T11 sequence: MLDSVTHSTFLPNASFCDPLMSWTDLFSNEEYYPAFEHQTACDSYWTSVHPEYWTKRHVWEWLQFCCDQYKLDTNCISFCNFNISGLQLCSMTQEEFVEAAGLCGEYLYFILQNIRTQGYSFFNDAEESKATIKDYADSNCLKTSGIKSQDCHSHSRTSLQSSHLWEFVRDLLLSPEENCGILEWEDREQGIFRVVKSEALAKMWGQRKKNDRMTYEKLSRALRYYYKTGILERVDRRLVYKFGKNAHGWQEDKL
# Outline: as §1
# ETV3 = target: T12, ETV3 (Homo sapiens, UniProt P41162-2 1-143); settings: protein: recombinant; tags: N-terminal GST; dsDNA, one strand shown
# T12 sequence: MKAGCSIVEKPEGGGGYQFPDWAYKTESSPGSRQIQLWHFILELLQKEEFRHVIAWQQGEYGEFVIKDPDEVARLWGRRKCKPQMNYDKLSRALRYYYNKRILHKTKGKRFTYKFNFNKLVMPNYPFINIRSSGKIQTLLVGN
# Outline: as §1
# ETV6 = ETV6 (Homo sapiens, UniProt P41212 1-452); settings: protein: recombinant; tags: N-terminal GST; dsDNA, one strand shown
# Chain of ETV6 (P41212 whole entry): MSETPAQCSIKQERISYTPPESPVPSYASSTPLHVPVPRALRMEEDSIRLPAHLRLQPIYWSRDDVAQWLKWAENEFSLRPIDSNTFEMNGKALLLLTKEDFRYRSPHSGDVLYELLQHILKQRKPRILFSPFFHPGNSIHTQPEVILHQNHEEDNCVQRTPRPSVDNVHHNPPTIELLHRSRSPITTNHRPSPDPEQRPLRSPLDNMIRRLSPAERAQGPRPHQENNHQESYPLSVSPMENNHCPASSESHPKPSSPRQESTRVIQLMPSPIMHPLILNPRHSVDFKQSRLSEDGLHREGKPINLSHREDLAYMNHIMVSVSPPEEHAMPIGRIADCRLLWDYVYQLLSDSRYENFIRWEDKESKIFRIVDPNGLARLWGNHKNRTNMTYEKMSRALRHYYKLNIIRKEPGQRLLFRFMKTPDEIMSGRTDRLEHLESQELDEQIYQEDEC
# Outline: as §1
Sequence,binding signal (FEV),binding signal (ETV5),binding signal (HSF1),binding signal (SPIC),binding signal (ELF4),binding signal (ELK4),binding signal (ETV2),binding signal (ELF3),binding signal (CRX),binding signal (ETV1),binding signal (ERF),binding signal (ETV3L),binding signal (ETS2),binding signal (SPDEF),binding signal (ETV7),binding signal (ELF5),binding signal (ETV3),binding signal (ETV6)
CCTACG,"1.48 fold enrichment (6-mer frequency, TF over GST control)","1.32 fold enrichment (6-mer frequency, TF over GST control)","1.21 fold enrichment (6-mer frequency, TF over GST control)","1.37 fold enrichment (6-mer frequency, TF over GST control)","1.37 fold enrichment (6-mer frequency, TF over GST control)","1.38 fold enrichment (6-mer frequency, TF over GST control)","1.44 fold enrichment (6-mer frequency, TF over GST control)","1.5 fold enrichment (6-mer frequency, TF over GST control)","1.11 fold enrichment (6-mer frequency, TF over GST control)","1.47 fold enrichment (6-mer frequency, TF over GST control)","1.37 fold enrichment (6-mer frequency, TF over GST control)","1.59 fold enrichment (6-mer frequency, TF over GST control)","1.35 fold enrichment (6-mer frequency, TF over GST control)","1.41 fold enrichment (6-mer frequency, TF over GST control)","1.49 fold enrichment (6-mer frequency, TF over GST control)","1.43 fold enrichment (6-mer frequency, TF over GST control)","1.38 fold enrichment (6-mer frequency, TF over GST control)","1.61 fold enrichment (6-mer frequency, TF over GST control)"
CTACGG,"1.28 fold enrichment (6-mer frequency, TF over GST control)","1.21 fold enrichment (6-mer frequency, TF over GST control)","1.03 fold enrichment (6-mer frequency, TF over GST control)","1.08 fold enrichment (6-mer frequency, TF over GST control)","1.22 fold enrichment (6-mer frequency, TF over GST control)","1.37 fold enrichment (6-mer frequency, TF over GST control)","1.29 fold enrichment (6-mer frequency, TF over GST control)","1.38 fold enrichment (6-mer frequency, TF over GST control)","1.08 fold enrichment (6-mer frequency, TF over GST control)","1.34 fold enrichment (6-mer frequency, TF over GST control)","1.37 fold enrichment (6-mer frequency, TF over GST control)","1.42 fold enrichment (6-mer frequency, TF over GST control)","1.16 fold enrichment (6-mer frequency, TF over GST control)","1.17 fold enrichment (6-mer frequency, TF over GST control)","1.28 fold enrichment (6-mer frequency, TF over GST control)","1.24 fold enrichment (6-mer frequency, TF over GST control)","1.29 fold enrichment (6-mer frequency, TF over GST control)","1.19 fold enrichment (6-mer frequency, TF over GST control)"
